The source made the active and inactive calls. Rule for the calls: active = hit-call score of the fitted dose curve at least 0.9, where 1 is the maximum; inactive = score below 0.9.

The nature of this experiment: ATG_AP_1_CIS: Attagene CIS-FACTORIAL HepG2 Assay for human Activator Protein 1 (AP-1) (AID 2282931). The settings on record: HepG2 Attagene cis-factorial AP-1 reporter mRNA; actives raise or lower the signal. The protocol: ATG_CIS is a cell-based, multiplexed-readout assay that uses HepG2, a human liver cell line, with measurements taken at 24 hours after chemical dosing in a 24-well plate.ATG_AP_1_CIS is one of 52 assay component(s) measured or calculated from the ATG_CIS assay. It is designed to make measurements of mRNA induction, a form of inducible reporter, as detected with fluorescence intensity signals by Reverse transcription polymerase chain reaction (RT-PCR) and Capillary electrophoresis technology.Data from the assay component ATG_AP_1_CIS was analyzed into 1 assay endpoint. This assay endpoint, ATG_AP_1_CIS, was analyzed with bidirectional fitting relative to DMSO as the negative control and baseline of activity. Using a type of inducible reporter, measures of mRNA for gain or loss-of-signal activity can be used to understand the reporter gene at the transcription factor-level as they relate to the gene FOS and JUN. Furthermore, this assay endpoint can be referred to as a primary readout, because this assay has produced multiple assay endpoints where this one serves a reporter gene function. To generalize the intended target to other relatable targets, this assay endpoint is annotated to the dna binding intended target family, where the subfamily is basic leucine zipper.
Human liver HepG2 cells are transiently transfected with multiple reporter transcription units (MRTUs) in 6-well plates using FuGene 6 reagent (Roche; 3 ml FuGene/1 mg DNA). The MRTU constructs are regulated by a cis-regulating element (promoter). […] A major difference between the CIS and TRANS system is that in CIS activities of endogenous TFs are measured, whereas the TRANS assay evaluates changes in activities of exogenous, chimeric NR-Gal4 proteins. […] At the end of 24 hour incubation, total RNA was isolated using TriZol reagent (Invitrogen). The isolated RNA is then reverse-transcribed using oligo(dT) primer and Mo-MLV reverse transcriptase (Invitrogen) with DNAse I (Ambion) treatment for 30 min. The one-tenth of the produced cDNA was amplified by PCR using Taq DNA polymerase (Invitrogen) and two reporter sequence-specific primers. The PCR products were fluorescently labeled by primer extension with 6-arboxyfluorescein (6-FAM) 5'-labeled reporter sequence-specific primer (2 min at 95 C, 20 s at 68 C and 10 min at 72 C) and these products were digested with 5U of HpaI (New England Biolabs) for 2h at 37 C. The fragments were purified using Qiaquick PCR columns (Qiagen), analyzed on an ABI 3130xL genetic analyzer (Applied Biosystems) with peak positions identified by using a set of X-rhodamine (ROX)-labeled MapMarker1000 molecular weight standards (BioVentures). The raw capillary electrophoresis data was processed using Attagraph software (Attagene).
On to `CC1(C)OC[C@@H]2O[C@@]3(C(=O)O)OC(C)(C)O[C@H]3[C@@H]2O1`, for which the outcome was inactive.

Regarding `CC(C=O)Cc1ccc(C(C)C)cc1` (stereo not given), the result was inactive.

For `CCc1ccc(C=O)cc1`, the molecule was classed as inactive.

As for `Cc1ccc2n[nH]nc2c1`, the outcome was inactive.

For the molecule `CC(C)(CO)[N+](=O)[O-]`, the molecule was called inactive.

As for `OCCOCCOCCOCCO`, the molecule was classed as inactive.

Turning to `COC(=O)Cc1cccc2ccccc12`, the outcome was inactive.

As to `FC1(F)C(F)(F)C(F)(F)C2(F)C(F)(C1(F)F)C(F)(F)C(F)(F)C1(F)C(F)(F)C(F)(F)C(F)(F)C(F)(F)C12F` (stereo not given), the molecule was classed as inactive.

Turning to `O=C(O)CCCCC1CCSS1` (stereo not given), the result was inactive.

For `c1cc(C(c2ccc(OCC3CO3)cc2)c2ccc(OCC3CO3)cc2)ccc1OCC1CO1` (stereo not given), the AC50 (commonly the concentration at which the activity in the assay is half-maximal) is 19.8 µM (active).

Regarding `O=C(Cl)c1cccc(C(=O)Cl)c1`, the molecule was classed as inactive.

Take `CCC/C=C/C=O`: the molecule was called inactive.

For `CCCCCCOC(=O)CC`, the outcome was inactive.

Take `CC(CN1c2ccccc2Sc2ccccc21)N(C)C` (stereo not given): the call was inactive.

With `c1ccc(CCCc2ccccn2)cc1`, the molecule was classed as inactive.

With `Nc1cc(Cl)c(O)c(Cl)c1`, the result was inactive.

Regarding `Cc1ccc(C(=O)O)o1`, the molecule was classed as inactive.

Take `CC1(C)[C@H]2CC[C@]1(C)[C@H](O)C2`: the call was inactive.

In the case of `OC1C(O)C(O)C(O)C(O)C1O` (stereo not given), the molecule was classed as inactive.

`CCCCCC=CCC(=O)OC`: the molecule was classed as inactive.

On to `CCC(O)CO` (stereo not given), for which the result was inactive.

Take `O=C(OCc1ccccc1)C(=O)OCc1ccccc1`: the molecule was called inactive.

For `Clc1nc(C(Cl)(Cl)Cl)c(Cl)c(Cl)c1Cl`, the AC50 was 28.8 µM (active).

On to `CCCCC(CC)COCCC#N` (stereo not given), for which the result was inactive.

With `O=C1CCc2ccccc2O1`, the molecule was classed as inactive.

As to `CC(C)C[C@H]1C(=O)N2CCC[C@H]2[C@]2(O)O[C@](NC(=O)[C@@H]3C=C4c5cccc6[nH]c(Br)c(c56)C[C@H]4N(C)C3)(C(C)C)C(=O)N12`, the outcome was inactive.

As for `CC(C)=CCC[C@](C)(O)[C@@H]1CC=C(C)CC1`, the outcome was inactive.

Regarding `COc1ccnc(CS(=O)c2nc3cc(OC(F)F)ccc3[nH]2)c1OC` (stereo not given), the molecule was called inactive.

As for `CCn1c2ccccc2c2cc(N)ccc21`, the result was inactive.

On to `CC(C)[C@@H]1CC[C@@H](C)CC1=O`, for which the result was inactive.

Regarding `CCCCCCC#CC(=O)OC`, the call was inactive.

For the molecule `CCCC1CCC(=O)O1` (stereo not given), the call was inactive.

Regarding `C=C(C)C(=O)O[C@H]1C[C@@H]2CC[C@@]1(C)C2(C)C`, the half-maximal activity concentration (AC50) was 100 µM (active).

`O=C(O)CCCCCCCC(=O)O`: the call was inactive.

`NC(=O)c1ccccc1Cl`: the AC50 is 27 µM (active).

With `CN(CCOc1ccc(CC2SC(=O)NC2=O)cc1)c1ccccn1` (stereo not given), the call was inactive.

Turning to `NC(=O)NC1NC(=O)NC1=O` (stereo not given), the call was inactive.

On to `CCCc1ccccc1O`, for which the call was inactive.

In the case of `CNCCO`, the molecule was classed as inactive.

In the case of `CC(CCO)CCc1ccccc1` (stereo not given), the outcome was inactive.

The values above are taken from PubChem BioAssay (EPA / NIEHS).
